This is an account of results in ChEMBL document CHEMBL2218924, “A broad activity screen in support of a chemogenomic map for kinase signalling research and drug discovery” (Biochem J, 2013).

For one assay, the target named is T1, Ephrin type-A receptor 1 (Homo sapiens) (UniProt P21709).
T1 sequence (whole entry): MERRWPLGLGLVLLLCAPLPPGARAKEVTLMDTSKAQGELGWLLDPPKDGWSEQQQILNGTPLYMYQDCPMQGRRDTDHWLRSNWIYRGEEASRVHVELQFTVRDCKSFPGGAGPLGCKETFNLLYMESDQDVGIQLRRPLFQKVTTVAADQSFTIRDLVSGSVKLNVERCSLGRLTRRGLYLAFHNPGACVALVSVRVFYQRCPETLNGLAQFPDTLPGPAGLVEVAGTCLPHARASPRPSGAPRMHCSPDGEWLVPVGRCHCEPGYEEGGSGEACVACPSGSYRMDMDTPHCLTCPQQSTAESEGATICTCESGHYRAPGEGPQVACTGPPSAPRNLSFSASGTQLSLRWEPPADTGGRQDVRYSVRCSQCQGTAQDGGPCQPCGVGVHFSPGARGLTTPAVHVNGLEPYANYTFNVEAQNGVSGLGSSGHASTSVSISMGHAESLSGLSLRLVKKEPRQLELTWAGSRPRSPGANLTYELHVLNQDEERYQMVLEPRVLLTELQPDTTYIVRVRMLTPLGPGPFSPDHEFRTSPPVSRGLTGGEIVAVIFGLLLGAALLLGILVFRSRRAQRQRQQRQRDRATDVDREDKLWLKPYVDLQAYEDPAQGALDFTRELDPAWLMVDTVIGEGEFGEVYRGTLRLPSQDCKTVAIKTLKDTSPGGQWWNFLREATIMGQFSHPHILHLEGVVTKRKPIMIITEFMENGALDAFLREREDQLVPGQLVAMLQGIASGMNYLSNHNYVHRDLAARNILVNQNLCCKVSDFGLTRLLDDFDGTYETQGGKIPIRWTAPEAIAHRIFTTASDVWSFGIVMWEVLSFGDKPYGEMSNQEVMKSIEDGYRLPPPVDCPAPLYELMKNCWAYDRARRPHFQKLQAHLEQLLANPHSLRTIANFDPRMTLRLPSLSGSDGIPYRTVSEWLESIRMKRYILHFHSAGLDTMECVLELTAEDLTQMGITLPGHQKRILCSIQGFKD
The settings on record: at 10 µM.
With `O=C(CCCc1ccc(-c2ccccc2F)cc1)Nc1ccc(O)cc1`, the residual activity stood at 86%.
Still for that read-out and setting: for `Cn1sc(=O)n(Cc2ccccc2)c1=O` the value was 93%; for `CCOC(=O)c1c(C)[nH]c(/C=C2\C(=O)Nc3ccccc32)c1C`, 118%; for `CC(C)[C@H](CO)Nc1nc(Nc2cc(N)cc(Cl)c2)c2ncn(C(C)C)c2n1`, 11%.
Turning to `O=S(=O)(NCCNC/C=C/c1ccc(Br)cc1)c1cccc2cnccc12`, the residual activity was determined as 63%.
On the same count and under the same terms, under `NC(=O)Nc1sc(-c2ccc(F)cc2)cc1C(N)=O` stands 6%.
Consider `O=C1NC(=O)C(c2c[nH]c3ccccc23)=C1c1c[nH]c2ccccc12`, for which the residual activity stood at 22%.
As for `COc1ccc(Cl)cc1NC(=O)Nc1cc(C)nc2ccccc12`, the residual activity worked out at 89%.
Same read-out and setting: for `COc1ccc2c(c1)c(C1=C(c3c[nH]c4ccccc34)C(=O)NC1=O)cn2CCCN(C)C` the value was 42%; for `NCCNc1ncc(C(N)=O)c(Nc2cccc(C(F)(F)F)c2)n1`, 45%.
`CCCCc1c(-c2ccc(OC)cc2)[nH]c2nccnc12`: the residual activity was determined as 3%.
Turning to `COc1cc2nccc(Oc3ccc(NC(=O)Nc4cc(C)on4)c(Cl)c3)c2cc1OC`, the residual activity amounted to 6%.
Regarding `COc1ccc(COc2ccc(Cc3cnc(N)nc3N)cc2OC)cc1`, the residual activity worked out at 77%.

The target in a further assay is Ephrin type-A receptor 2 (Homo sapiens) (UniProt P29317). The conditions noted are these: at 1 µM.
Chain of Ephrin type-A receptor 2 (Homo sapiens) (P29317 whole entry): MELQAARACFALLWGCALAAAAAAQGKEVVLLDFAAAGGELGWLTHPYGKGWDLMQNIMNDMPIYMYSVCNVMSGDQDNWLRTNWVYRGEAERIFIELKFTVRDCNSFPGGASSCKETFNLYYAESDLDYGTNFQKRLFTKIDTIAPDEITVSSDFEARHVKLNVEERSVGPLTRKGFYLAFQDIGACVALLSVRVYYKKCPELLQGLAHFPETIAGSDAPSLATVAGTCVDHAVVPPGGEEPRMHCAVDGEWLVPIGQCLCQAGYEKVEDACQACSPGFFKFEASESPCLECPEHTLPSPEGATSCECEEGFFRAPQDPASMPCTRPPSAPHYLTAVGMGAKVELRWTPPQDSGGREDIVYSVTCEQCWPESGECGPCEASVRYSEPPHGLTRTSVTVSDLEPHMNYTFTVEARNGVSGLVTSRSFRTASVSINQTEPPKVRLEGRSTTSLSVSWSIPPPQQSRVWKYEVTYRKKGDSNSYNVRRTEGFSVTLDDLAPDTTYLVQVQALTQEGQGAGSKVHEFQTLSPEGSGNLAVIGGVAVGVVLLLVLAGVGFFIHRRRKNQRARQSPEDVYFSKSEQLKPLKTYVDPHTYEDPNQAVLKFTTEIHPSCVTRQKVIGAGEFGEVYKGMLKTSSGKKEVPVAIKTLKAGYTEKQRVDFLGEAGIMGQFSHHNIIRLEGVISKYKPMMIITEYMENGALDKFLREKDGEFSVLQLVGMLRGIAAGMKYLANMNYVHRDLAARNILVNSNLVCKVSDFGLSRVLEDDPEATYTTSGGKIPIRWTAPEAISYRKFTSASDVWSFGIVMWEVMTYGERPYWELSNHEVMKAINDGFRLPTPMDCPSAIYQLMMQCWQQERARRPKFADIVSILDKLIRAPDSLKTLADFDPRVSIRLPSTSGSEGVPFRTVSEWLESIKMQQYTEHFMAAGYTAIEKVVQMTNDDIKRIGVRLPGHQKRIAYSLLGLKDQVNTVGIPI
Take `CN(C)S(=O)(=O)c1ccc2c(c1)/C(=C/c1cc3c([nH]1)CCCC3)C(=O)N2`: the residual activity worked out at 89%.
`CC(C)c1nn(-c2c(Cl)cccc2Cl)c2nc(Cc3ccc(OCCO)cc3)[nH]c(=O)c12`: the residual activity is 96%.
For `O=C(c1ccccc1)c1ccc(N2CCOCC2)cc1O`, the residual activity amounted to 99%.
On the same count and under the same terms, under `O=C(CCCc1ccc(-c2ccccc2F)cc1)Nc1ccc(O)cc1` stands 97%; under `Cn1sc(=O)n(Cc2ccccc2)c1=O`, 93%.
In the case of `CC(C)[C@H](CO)Nc1nc(Nc2cc(N)cc(Cl)c2)c2ncn(C(C)C)c2n1`, the residual activity came to 88%.
`CC(C)(C)c1nc2c3ccc(F)cc3c3c(=O)[nH]ccc3c2[nH]1`: the residual activity stood at 103%.
Take `NC(=O)Nc1sc(-c2ccc(F)cc2)cc1C(N)=O`: the residual activity is 32%.
With `COc1ccc2c(c1)c(C1=C(c3c[nH]c4ccccc34)C(=O)NC1=O)cn2CCCN(C)C`, the residual activity came to 104%.
On the same count and under the same terms, for `NCCNc1ncc(C(N)=O)c(Nc2cccc(C(F)(F)F)c2)n1` the value was 103%; for `CCCCc1c(-c2ccc(OC)cc2)[nH]c2nccnc12`, 87%.
The same measure, in the same setting: for `COc1cc2nccc(Oc3ccc(NC(=O)Nc4cc(C)on4)c(Cl)c3)c2cc1OC` the value was -3%.

The next assay shares this target. The settings on record: at 10 µM.
For `N#C/C(=C\c1ccc(O)c(O)c1)C(=O)NCc1ccccc1`, the residual activity turned out to be 101%.
Same read-out and setting: under `CC(C)c1nn(-c2c(Cl)cccc2Cl)c2nc(Cc3ccc(OCCO)cc3)[nH]c(=O)c12` stands 103%; under `Nc1nc(Nc2ccc(S(N)(=O)=O)cc2)nn1C(=O)c1c(F)cccc1F`, 39%; under `O=C(c1ccccc1)c1ccc(N2CCOCC2)cc1O`, 95%.
For `Cn1sc(=O)n(Cc2ccccc2)c1=O`, the residual activity was 92%.
On the same count and under the same terms, under `CC(C)[C@H](CO)Nc1nc(Nc2cc(N)cc(Cl)c2)c2ncn(C(C)C)c2n1` stands 29%; under `CC(C)(C)c1nc2c3ccc(F)cc3c3c(=O)[nH]ccc3c2[nH]1`, 103%; under `NC(=O)Nc1sc(-c2ccc(F)cc2)cc1C(N)=O`, 4%.
Still for that read-out and setting: under `O=C1NC(=O)C(c2c[nH]c3ccccc23)=C1c1c[nH]c2ccccc12` stands 50%; under `COc1ccc2c(c1)c(C1=C(c3c[nH]c4ccccc34)C(=O)NC1=O)cn2CCCN(C)C`, 33%; under `NCCNc1ncc(C(N)=O)c(Nc2cccc(C(F)(F)F)c2)n1`, 76%.
Consider `CCCCc1c(-c2ccc(OC)cc2)[nH]c2nccnc12`, for which the residual activity stood at 82%.
For `COc1cc2nccc(Oc3ccc(NC(=O)Nc4cc(C)on4)c(Cl)c3)c2cc1OC`, the residual activity was -3%.

In a further assay the target is T2, Ephrin type-A receptor 3 (Homo sapiens) (UniProt P29320).
T2 sequence (whole entry): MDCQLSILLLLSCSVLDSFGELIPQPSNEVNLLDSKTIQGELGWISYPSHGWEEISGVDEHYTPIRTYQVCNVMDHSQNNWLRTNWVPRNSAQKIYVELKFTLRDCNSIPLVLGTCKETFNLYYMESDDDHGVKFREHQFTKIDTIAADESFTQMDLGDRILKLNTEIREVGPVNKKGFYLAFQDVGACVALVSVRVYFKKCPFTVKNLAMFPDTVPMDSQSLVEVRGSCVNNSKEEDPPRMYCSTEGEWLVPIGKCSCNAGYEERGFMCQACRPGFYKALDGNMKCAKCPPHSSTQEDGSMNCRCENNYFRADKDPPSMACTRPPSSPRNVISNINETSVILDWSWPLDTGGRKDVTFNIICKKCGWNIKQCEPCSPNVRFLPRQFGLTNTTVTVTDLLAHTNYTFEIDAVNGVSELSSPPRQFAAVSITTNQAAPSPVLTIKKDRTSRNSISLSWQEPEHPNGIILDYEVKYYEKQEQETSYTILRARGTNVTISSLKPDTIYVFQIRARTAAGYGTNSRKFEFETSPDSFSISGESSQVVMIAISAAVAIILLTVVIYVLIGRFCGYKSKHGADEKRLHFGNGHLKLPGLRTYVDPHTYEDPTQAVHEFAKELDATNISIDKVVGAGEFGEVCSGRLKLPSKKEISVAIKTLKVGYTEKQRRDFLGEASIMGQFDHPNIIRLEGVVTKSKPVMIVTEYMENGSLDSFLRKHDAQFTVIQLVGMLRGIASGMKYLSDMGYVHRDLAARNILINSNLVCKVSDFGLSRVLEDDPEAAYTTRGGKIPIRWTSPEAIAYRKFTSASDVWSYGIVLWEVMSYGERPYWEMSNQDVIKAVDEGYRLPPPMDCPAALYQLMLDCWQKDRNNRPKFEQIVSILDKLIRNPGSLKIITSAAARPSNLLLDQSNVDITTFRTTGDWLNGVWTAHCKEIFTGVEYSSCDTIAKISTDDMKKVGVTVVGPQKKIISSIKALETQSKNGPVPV
The conditions noted are these: at 1 µM.
As for `CN(C)S(=O)(=O)c1ccc2c(c1)/C(=C/c1cc3c([nH]1)CCCC3)C(=O)N2`, the residual activity is 91%.
Same read-out and setting: for `CC(C)c1nn(-c2c(Cl)cccc2Cl)c2nc(Cc3ccc(OCCO)cc3)[nH]c(=O)c12` the value was 94%; for `COc1cc2c(cc1OC)-c1n[nH]c(Nc3cccc(F)c3)c1C2`, 83%.
On the same count and under the same terms, under `CCCC(=O)Oc1ccc2[nH]c(C(=O)c3cc4ccccc4[nH]3)cc2c1` stands 107%; under `Cc1cc(C)c(/C=C2\C(=O)Nc3ccccc32)[nH]1`, 101%; under `O=C1NC(=O)C(c2cn(CCCO)c3ncccc23)=C1c1cnccn1`, 97%.
`O=C(CCCc1ccc(-c2ccccc2F)cc1)Nc1ccc(O)cc1`: the residual activity was 99%.
On to `NC(=O)c1ccc(-c2nc(-c3ccc4c(c3)OCCO4)c(-c3ccccn3)[nH]2)cc1`, for which the residual activity was found to be 100%.
For `Cn1sc(=O)n(Cc2ccccc2)c1=O`, the residual activity turned out to be 87%.
`CC(C)[C@H](CO)Nc1nc(Nc2cc(N)cc(Cl)c2)c2ncn(C(C)C)c2n1`: the residual activity came to 93%.
The same measure, in the same setting: under `CC(C)(C)c1nc2c3ccc(F)cc3c3c(=O)[nH]ccc3c2[nH]1` stands 99%; under `NC(=O)Nc1sc(-c2ccc(F)cc2)cc1C(N)=O`, 80%; under `COc1ccc2c(c1)c(C1=C(c3c[nH]c4ccccc34)C(=O)NC1=O)cn2CCCN(C)C`, 106%.
Still for that read-out and setting: under `CCCCc1c(-c2ccc(OC)cc2)[nH]c2nccnc12` stands 74%; under `COc1cc2nccc(Oc3ccc(NC(=O)Nc4cc(C)on4)c(Cl)c3)c2cc1OC`, 1%; under `COc1ccc(COc2ccc(Cc3cnc(N)nc3N)cc2OC)cc1`, 108%.
